These results are taken from PubChem BioAssay (NCATS).

Records with an inconclusive call do not appear. Unmarked numbers belong to inactive results. Activity calls are given as the source filed them. Calls follow the shape of the dose curve; as a rule, active = well fitted inhibition curve with a large enough effect; inconclusive = small, poorly fitted or top-dose-only effect; inactive = no such curve, though single readings can be large or run the other way.
% is scaled to controls: 0 for no effect and ±100 for the full control effect; potency is read from the fitted curve at half-maximal effect.

Tumor susceptibility gene 101 protein (Homo sapiens), sequence (Q99816 whole entry, looked up, the tested form may be a part): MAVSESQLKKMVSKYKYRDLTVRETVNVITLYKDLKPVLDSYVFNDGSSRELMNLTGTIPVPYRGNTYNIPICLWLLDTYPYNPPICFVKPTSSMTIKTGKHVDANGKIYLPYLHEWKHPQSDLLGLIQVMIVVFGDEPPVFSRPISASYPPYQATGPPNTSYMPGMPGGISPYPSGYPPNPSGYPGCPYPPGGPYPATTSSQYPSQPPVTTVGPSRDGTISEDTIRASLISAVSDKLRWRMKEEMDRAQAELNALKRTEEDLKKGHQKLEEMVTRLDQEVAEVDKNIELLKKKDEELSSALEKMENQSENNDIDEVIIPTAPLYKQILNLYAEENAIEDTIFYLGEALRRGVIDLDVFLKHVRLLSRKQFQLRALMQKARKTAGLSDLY

This experiment deals with Tumor susceptibility gene 101 protein (Homo sapiens) (UniProt Q99816). Put plainly: qHTS Assay for Iinhibitors of HIV-1 Budding by Blocking the Interaction of PTAP/TSG101: Hit Validation (AID 651600). Also: nearly all actives have a fitted effect of over 70% in size. The conditions noted are these: PTAP peptide/TSG101 UEV interaction, biochemical assay; series mostly up to 57.5 µM; activity change, negative = inhibition: at the top concentration. An outline of the steps:
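Fluorescence polarization binding assay: Tsg101 binding domain (10 uM final) pre-dispensed with compounds, then FITC-labeled PTAP-motif peptide (50 nM final) added; 20 min at r.t. in HEPES pH 7.5 buffer with NaCl, Tween 20, EDTA, TCEP.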
Background: qHTS replaces the single test concentration by a dilution series.
On to `CCCN1CCCc2cc(CN)ccc21`, for which the “activity change, negative = inhibition” value was -4.04%.

For `CC1CCc2cccc3c2N1c1cc(C#N)c(C#N)cc1O3` (centres undefined), the “activity change, negative = inhibition” value is -68.5%.

Consider `CCCN1CCN(S(=O)(=O)c2cn(C)nc2C)CC1`, for which the “activity change, negative = inhibition” value is -13.4%.

For the molecule `CCCCC(=O)NC1=NC(=O)C(C)(C)S1`, the “activity change, negative = inhibition” value is 0.827%.

Consider `COc1ccc(OC)c(S(=O)(=O)Nc2cc3c(cc2C)n(C)c(=O)c(=O)n3C)c1`, for which the “activity change, negative = inhibition” value was -17.1%.

`CCCCCCn1c(=O)[nH]c2nc3cc(N)ccc3nc2c1=O`: the Potency was 14.6 µM (active).

Take `CC(=O)Nc1ccc(N=Cc2c(O)ccc3ccccc23)cc1`: the Potency is 29.1 µM (active).

On to `CN1c2ccc(C=O)c3c(C=O)ccc(c23)N(C)C1(C)C`, for which the “activity change, negative = inhibition” value is 10.5%.

For `O=C(O)c1ccc(-n2c(-c3ccc(Br)cc3)n[nH]c2=S)cc1`, the “activity change, negative = inhibition” value is -23.7%.

In the case of `O=C1CCCC2=C1Sc1ccc(Cl)cc1N2`, the “activity change, negative = inhibition” value is 6.23%.

In the case of `Cc1cccc(NC(=S)NCCC(c2ccccc2)c2ccccc2)c1`, the “activity change, negative = inhibition” value is 15.7%.

As to `COc1cc(/C=c2\sc3nc(=O)c(-c4ccccc4)nn3c2=O)ccc1OCCC(C)C`, the “activity change, negative = inhibition” value is 0.977%.

Regarding `COc1ccc(C2C(C(=O)c3cccs3)=C(O)C(=O)N2c2nnc(C)s2)cc1OC` (centres undefined), the Potency was 6.51 µM (active).

`C(=N\NC1=Nc2cccc3cccc1c23)/c1ccccc1`: the “activity change, negative = inhibition” value is -7.26%.

As to `O=C(CC1CC2CCC1C2)NCc1cccs1` (centres undefined), the “activity change, negative = inhibition” value was 5.71%.

As for `COc1ccc(-c2onc3ccc(Br)cc23)cc1`, the “activity change, negative = inhibition” value was -8.81%.

`O=C(NCc1cc(C(F)(F)F)ccc1Cl)c1cccc2c1C(=O)c1ccc(N3CCC(Cc4ccccc4)CC3)cc1S2(=O)=O`: the Potency was 13 µM (active).

As for `COc1ccc(-c2cc(C(F)(F)F)c3c(N)c(C(=O)NCCSC)sc3n2)cc1`, the “activity change, negative = inhibition” value is -1.51%.

For the molecule `CCOC(=O)C1Nc2ccccc2C2C(O)C(O)CC12` (centres undefined), the “activity change, negative = inhibition” value is -18.1%.
